In PubChem BioAssay:
The source made the active and inactive calls.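 Rule for the calls: active = at least 20% inhibition of 6-phosphogluconate dehydrogenase activity; inactive = the rest.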 Where a SMILES comes first, the peptide text is derived from it. [ ]: non-standard residue; d: D form. The star is where a group is joined. NHCH2CH2OH = OCCN*; For = O=C*

The compounds below were run against 6-phosphogluconate dehydrogenase, decarboxylating (Homo sapiens) (UniProt P52209) (assay: 6PGD enzyme inhibitors, primary screen, biochemical, human, recombinant enzyme, NADPH absorbance (AID 1159550)). Conditions: recombinant 6PGD, NADPH absorbance 341 nm; at 10 µM; stronger effect = higher value.
6-phosphogluconate dehydrogenase, decarboxylating (Homo sapiens), sequence (P52209 whole entry, looked up): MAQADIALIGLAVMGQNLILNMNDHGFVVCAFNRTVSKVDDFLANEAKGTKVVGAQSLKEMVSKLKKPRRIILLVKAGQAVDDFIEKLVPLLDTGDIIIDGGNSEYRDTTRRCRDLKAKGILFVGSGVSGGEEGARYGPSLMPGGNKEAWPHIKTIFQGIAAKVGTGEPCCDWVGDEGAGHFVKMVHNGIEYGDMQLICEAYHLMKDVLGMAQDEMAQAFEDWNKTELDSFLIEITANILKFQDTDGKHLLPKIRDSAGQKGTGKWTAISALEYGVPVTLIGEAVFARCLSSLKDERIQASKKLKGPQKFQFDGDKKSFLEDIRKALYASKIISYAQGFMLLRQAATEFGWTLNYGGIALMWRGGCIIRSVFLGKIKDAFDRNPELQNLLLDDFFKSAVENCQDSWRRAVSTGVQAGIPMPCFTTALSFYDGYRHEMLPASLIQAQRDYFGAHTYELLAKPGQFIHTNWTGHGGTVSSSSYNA

inhibition, inactive:
CC(=O)O[C@H]1C[C@@H](O)C(C)(C)[C@@H]2C[C@@H](OC(C)=O)[C@]3(C)[C@H](CC[C@@]4(C)[C@@H](c5ccoc5)OC(=O)[C@H]5O[C@@]534)[C@@]12C 1.48%, CC(C)C[C@H](NC(=O)[C@H](C)N)C(=O)O (H-Ala-Leu-OH) -6.83%, CC(=O)O[C@H]1CCC2(C)C(=CCC3C2CCC2(C)C3CC3OC4(CCC(C)CO4)C(C)C32)C1 (stereo not given in full) -0.838%, COc1ccc(-c2cc(=O)c3ccc(OC)cc3o2)cc1 -4.22%, CC(=O)Oc1ccc2c(c1)CCC1C2CCC2(C)C(OC(C)=O)CCC12 (stereo not given) 3.64%, C[C@H](CCC(=O)O)[C@H]1CC[C@H]2[C@@H]3C[C@H](O)[C@@H]4C[C@H](O)CC[C@]4(C)[C@H]3CC[C@]12C 2.54%, C=C[C@@H](C1=CC(=O)C(OC)=CC1=O)c1ccccc1 -0.743%, C[C@H](CCC(=O)O)C1CC[C@H]2[C@@H]3CC[C@H]4C[C@H](O)CC[C@]4(C)[C@H]3C[C@H](O)[C@]12C (stereo not given in full) -1.43%, CC(=O)OC1CC2C(C)(C)C(=O)C=CC2(C)C2CCC3(C)C(c4ccoc4)OC(=O)C4OC43C12C (stereo not given) -18.7%, COc1ccc2c(c1)OC/C(=C/c1ccc(O)c(O)c1)C2=O 2.37%, CCOc1ccc(C(=O)c2cc(O)c(OC)c(OC)c2O)cc1 0.271%, COc1c(Cl)c(C)c2c(c1Cl)OC(=O)c1c(C)c(Cl)c(OC)c(Cl)c1O2 -8.06%, CC(=O)OC1CCC2(C)C(=CCC3C2CCC2(C)C(C(C)CCCC(C)C)CCC32)C1 (stereo not given) 13.3%, COc1ccc2c(c1)[C@@]1(C)CCC(=O)C[C@@H]1CC2 3.57%, CC(=O)Oc1cc2c(c(C)c1OC(C)=O)CC1OC13[C@@]2(C)CC[C@@]1(C)C2C[C@](C)(C(=O)O)CC[C@]2(C)CC[C@]31C (stereo not given in full) 2.26%, C=C1C(CCl)(CCl)C2(Cl)C(Cl)C(Cl)C1(Cl)C2(Cl)Cl (stereo not given) -11.7%, CC[C@H]1OC(=O)[C@H](C)[C@@H](O[C@H]2C[C@@](C)(OC)[C@@H](O)[C@H](C)O2)[C@H](C)[C@@H](O[C@@H]2O[C@H](C)C[C@H](N(C)C)[C@H]2O)[C@](C)(O)C[C@@H](C)[C@@H]2NC(COCCOC)O[C@H]([C@H]2C)[C@]1(C)O (stereo not given in full) 5.47%, CC(C)C[C@H](NC(=O)OCC1c2ccccc2-c2ccccc21)C(=O)O 2.94%, O[C@@H]1[C@@H](O)[C@@H]2OC[C@@H](O2)[C@H]1O -10.4%, COc1ccc2c(c1)O[C@@H]1c3ccc(OC)cc3OC[C@H]21 0.294%, COC(=O)CCC(=O)O[C@H]1CCC2(C)C(CCC3C2C(=O)[C@@H](O)C2(C)C3CC3OC4(CCC(C)CO4)C(C)C32)C1 (stereo not given in full) 4.65%, C[C@H]1O[C@H]1P(=O)(O)O 6.14%, C=CC(C1=CC(=O)C(OC)=C(OC)C1=O)c1ccccc1 (stereo not given) 3.55%, C=C1C(C)(C)[C@@]2(Cl)C(Cl)[C@]1(Cl)C(Cl)(Cl)C2(Cl)Cl (stereo not given in full) 6.23%, COc1cc(O)c2c(=O)c(-c3ccccc3)coc2c1 -1.53%, CC(C)C[C@@H](NC(=O)[C@H](C)NC(=O)CNC(=O)[C@@H](NC=O)C(C)C)C(=O)N[C@@H](C)C(=O)N[C@@H](C(=O)N[C@H](C(=O)N[C@H](C(=O)N[C@@H](Cc1c[nH]c2ccccc12)C(=O)N[C@H](CC(C)C)C(=O)N[C@@H](Cc1c[nH]c2ccccc12)C(=O)N[C@H](CC(C)C)C(=O)N[C@@H](Cc1c[nH]c2ccccc12)C(=O)N[C@H](CC(C)C)C(=O)N[C@@H](Cc1c[nH]c2ccccc12)C(=O)NCCO)C(C)C)C(C)C)C(C)C (For-VGA[dL]A[dV]VVW[dL]W[dL]W[dL]W-NHCH2CH2OH) 10.9%, CC(=O)O[C@@H]1C[C@H]2C(C)(C)C(=O)[C@@H]3O[C@@H]3[C@]2(C)[C@H]2CC[C@@]3(C)[C@H](c4ccoc4)OC(=O)[C@H]4O[C@]43[C@@]21C -3.37%, CC[C@@H](CC[C@@H](C)[C@H]1CC[C@H]2[C@@H]3CC[C@H]4C[C@@H](O)CC[C@]4(C)[C@H]3CC[C@]12C)C(C)C -13.2%, Nc1nc2[nH]c(=O)c(=O)[nH]c2c(=O)[nH]1 13.8%, Nc1ccccn1 -0.139%, CO[C@H]1C[C@H](O[C@H]2[C@H](C)[C@@H](O[C@@H]3O[C@H](C)C[C@H](N(C)C)[C@H]3OC(C)=O)[C@@H](C)C[C@@]3(CO3)C(=O)[C@H](C)[C@H](OC(C)=O)[C@@H](C)[C@@H](C)OC(=O)[C@@H]2C)O[C@@H](C)[C@@H]1OC(C)=O -13%, COc1cc(OC)c2oc(-c3ccc(OC)c(OC)c3)c(O)c(=O)c2c1 -1.17%, COc1ccc2c(c1)CC[C@@H]1[C@@H]2CC[C@]2(C)[C@@H](O)[C@H](O)C[C@@H]12 5.45%, C[C@]12CC[C@@H]3c4ccc(OC(=O)CCC(=O)O)cc4CC[C@H]3[C@@H]1CCC2=O 5.64%, C[C@H](N)CO -0.518%, O=C(O[C@@H]1Cc2c(O)cc(O)cc2O[C@@H]1c1cc(O)c(O)c(O)c1-c1c([C@H]2Oc3cc(O)cc(O)c3C[C@H]2O)cc(O)c(O)c1O)c1cc(O)c(O)c(O)c1 1.5%, CC(C)CCCCCOC(=O)COc1ccc(Cl)cc1Cl -8.81%, CO[C@H]1/C=C/O[C@@]2(C)Oc3c(C)c(O)c4c(O)c(c(/C=N/N5CCN(C)CC5)c(O)c4c3C2=O)NC(=O)/C(C)=C/C=C/[C@H](C)[C@H](O)[C@@H](C)[C@@H](O)[C@@H](C)[C@H](OC(C)=O)[C@@H]1C 18.2%, CCCc1occc(=O)c1/C=C/O -1.45%, N[C@@H](C=O)[C@@H](O)[C@H](O)[C@H](O)CO -0.658%
